Inconclusive results are not listed. Unmarked numbers belong to inactive results. Calls follow the shape of the dose curve; as a rule, active = well fitted inhibition curve with a large enough effect; inconclusive = small, poorly fitted or top-dose-only effect; inactive = flat fitted curve, though single readings scatter.
Target: Calcium and integrin-binding protein 1 (Homo sapiens) (UniProt Q99828)
Experiment: Primary qHTS for Identification of Calcium Integrin Binding Protein 1 (CIB1) Competitor (AID 1508620);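 also: GST tagged CIB1 binding a fluorescein labelled alphaIIb integrin peptide tracer; top concentration of the series differs between compounds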
Conditions: CIB1-GST / FITC-alphaIIb peptide fluorescence polarization; series mostly up to 114 µM; activity change, negative = inhibition: at the top concentration
Method in brief: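 CIB1-GST (1 uM final) and compound incubated 15 min at room temperature before adding FITC-alphaIIb peptide tracer (100 nM final). Competition for binding read by fluorescence polarization (ex 480, em 540) after another 15 min at room temperature.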
% is scaled to controls: 0 for no effect and ±100 for the full control effect.

Calcium and integrin-binding protein 1 (Homo sapiens), sequence (Q99828 whole entry, looked up): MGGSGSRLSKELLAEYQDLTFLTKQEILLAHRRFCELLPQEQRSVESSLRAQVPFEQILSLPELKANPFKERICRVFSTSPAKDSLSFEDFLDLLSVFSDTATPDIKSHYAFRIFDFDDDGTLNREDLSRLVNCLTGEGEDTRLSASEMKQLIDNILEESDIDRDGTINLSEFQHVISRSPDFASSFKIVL

Going from `Cc1noc(C)c1-c1ccc2ncnc(NCC3CCN(C)CC3)c2c1` to `c1nc(NCC2CCCCC2)c2cc(-c3ccc4c(c3)OCO4)ccc2n1`, the “activity change, negative = inhibition” value rises from 5.8% to 21.6%.

First: [O-][n+]1onc(-c2ccccc2)c1CO
Second: Cc1cc(NS(=O)(=O)c2ccc(NC(=O)Cc3ccccc3)cc2)no1
The “activity change, negative = inhibition” value of the first is higher: -2.62% for the first, -8.06% for the second.

Going from `C=Cc1nc(Nc2cc(F)cc(F)c2)nc(NC2CCCC2)n1` to `Cc1ccc2nc3sc(C(=O)N4CCCCC4)cc3cc2c1`, the “activity change, negative = inhibition” value falls from 9.06% to 0.836%.

Going from `O=C1NC(=O)/C(=C/c2cccn2-c2ccc(P(O)O)cc2)N1` to `Cc1cc(N2C(=O)c3ccccc3C2=O)n[nH]1`, the “activity change, negative = inhibition” value falls from -2.2% to -7.17%.

Going from `CC(C)(C)OC(=O)N1CCN(c2ccc(NCc3ncc(-c4ccc(C#N)cc4)s3)cc2)CC1` to `Cc1cccc(C)c1-n1c(SCC(=O)Nc2ccc(C(=O)O)cc2)nnc1-c1ccc([S+](=O)([O-])N2CCCC2)cc1`, the “activity change, negative = inhibition” value falls from 0.126% to -16.2%.

Compared with `CN(C)CCCNC(=O)c1ccc(-c2cnc3c(O)ccc(C(=O)O)c3c2)cc1`, `O=C(CCCc1ccccc1)NC(c1ccco1)c1cc(Cl)c2cccnc2c1O` (stereo not drawn) is lower in “activity change, negative = inhibition” value: -5% for the first, -11.4% for the second.

Going from `CNc1nnc(-c2cccc3ccccc23)s1` to `c1cncc(CNc2ncnc3ccc(-c4ccco4)cc23)c1`, the “activity change, negative = inhibition” value falls from -3.78% to -12.9%.

Compared with `COc1ccc(C2Nc3ccccc3C(=O)N2Cc2ccccc2)cc1COc1ccc(C(N)=O)cc1` (stereo not drawn), `COc1ccc(-c2nc3ccccc3c(=O)n2Cc2ccco2)cc1COc1c(C)cccc1C` is lower in “activity change, negative = inhibition” value: 3.92% for the first, 1.13% for the second.

First: O=C1CCCC2=C1C(c1c(Cl)cccc1Cl)N=C(Nc1nc3ccccc3o1)N2 (stereo not drawn)
Second: Cc1cccc(-c2ccc3ncnc(NCc4cc(C)cs4)c3c2)c1
The “activity change, negative = inhibition” value of the first is lower: -1.51% for the first, 3.27% for the second.
